CtBP-E1A blk – CtBP/E1A binding inhibition. AlphaScreen GST-E1A/His-CtBP binding, 1536-well; active compounds read low. activity change, % (test concentration not listed). 340,000 tested, 0.49% active. AID 651724; in the data active = activity change below about -65%; inconclusive = mostly about -30% to -63%; note: % is set by controls: 0 for no effect and ±100 for the full control effect
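In 5 uL wells, 23 nL compound meets equimolar GST-E1A and His-CtBP (5X stock 125 nM each) for 2 h, 37 °C. Beads (5X, 50 ug/mL) then 1 h, 37 °C, dark.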
RORgamma inh – inhibitors of mouse ROR gamma transcriptional activity; P51450; Drosophila S2 Gal4-RORgamma UAS-luciferase reporter, 20 h; Potency, µM (highest dose often 53.6 µM), for inactives: at the highest dose activity change, negative = inhibition, actives largely listed as inhibitors; 310,000 tested, 5.4% active; note: potency is the fitted concentration of half-maximal effect; % is set by controls: 0 for no effect and ±100 for the full control effect; nearly all actives have a fitted effect of over 60% in size
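Stable Schneider cell line, Gal4 DNA-binding domain fused to ROR gamma, UAS-luciferase. Cmpd 1 hr RT → CuSO4 700 uM final → 20 hr RT → luciferase reagent 10 min → luminescence.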
CBFb-RUNX1 inh – blocks binding between human CBF-beta and RUNX1 | Q01196+Q13951 | 230,000 tested, under 10 active | AID 1477 | AlphaScreen CBFb-His/RUNX1-biotin binding, biochemical | Potency, µM (highest dose often 59.8 µM), for the others: at the top dose activity, negative = inhibition, usual class: inhibitors; note: % of control where 0% means no effect
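CBFb-His/RUNX1-biotin, 30 nM each, preincubated 20 min RT; compound 15 min RT; Ni + streptavidin beads 50 ng each, 90 min RT; AlphaScreen read.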
MBNL1-CUG inh – blocks human MBNL1 binding to CUG repeat RNA | TR-FRET MBNL1-His/biotin-(CUG)12 binding, 665/545 ratio | Potency, µM (top dose mostly 57.5 µM), inactives show at the highest dose activity change, negative = inhibition, actives largely listed as inhibitors | 280,000 tested, 0.036% active; active = well fitted inhibition curve with a large enough effect in the signal ratio, with a control signal flat, not every such curve was filed as active; inconclusive = small, poorly fitted or top-dose-only effect, or effect the other way, or a change in a side signal; inactive = no such curve, though single readings can be large or run the other way; the % refers to the signal ratio; note: potency is the fitted concentration of half-maximal effect; % is set by controls: 0 for no effect and ±100 for the full control effect
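Ratiometric TR-FRET (665 over 545 nm, excitation 340 nm) tracks disruption of MBNL1-His/biotin-(CUG)12 complex after 60 min at room temperature, with compounds at 92 nM to 58 uM final.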
VP16 counter – inhibits Gal4-VP16 luciferase reporter, ROR gamma counter-screen; AID 2546; Potency, µM (top dose mostly 53.6 µM), for the others: top-dose activity, negative = inhibition, hits mostly inhibitors; 310,000 tested, 3.5% active; Drosophila S2 Gal4-VP16 UAS-luciferase, luminescence, 20 h;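 note: Gal4-VP16 expression switched on by copper sulfate through the metallothionein promoter; potency is the fitted concentration of half-maximal effect; % is set by controls: 0 for no effect and ±100 for the full control effect; nearly all actives have a fitted effect of over 50% in size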
Six1-Eya2 inh – blocks human Six1 binding to Eya2; AlphaScreen GST-Six1/His-Eya2 binding, biochemical; active compounds read low; activity change, % (no concentration beside the values); 360,000 tested, 0.56% active; AID 651725; in the data active = activity change below about -65%; inconclusive = mostly about -30% to -63%; note: % is set by controls: 0 for no effect and ±100 for the full control effect
Target sequence (O00167 whole entry, looked up): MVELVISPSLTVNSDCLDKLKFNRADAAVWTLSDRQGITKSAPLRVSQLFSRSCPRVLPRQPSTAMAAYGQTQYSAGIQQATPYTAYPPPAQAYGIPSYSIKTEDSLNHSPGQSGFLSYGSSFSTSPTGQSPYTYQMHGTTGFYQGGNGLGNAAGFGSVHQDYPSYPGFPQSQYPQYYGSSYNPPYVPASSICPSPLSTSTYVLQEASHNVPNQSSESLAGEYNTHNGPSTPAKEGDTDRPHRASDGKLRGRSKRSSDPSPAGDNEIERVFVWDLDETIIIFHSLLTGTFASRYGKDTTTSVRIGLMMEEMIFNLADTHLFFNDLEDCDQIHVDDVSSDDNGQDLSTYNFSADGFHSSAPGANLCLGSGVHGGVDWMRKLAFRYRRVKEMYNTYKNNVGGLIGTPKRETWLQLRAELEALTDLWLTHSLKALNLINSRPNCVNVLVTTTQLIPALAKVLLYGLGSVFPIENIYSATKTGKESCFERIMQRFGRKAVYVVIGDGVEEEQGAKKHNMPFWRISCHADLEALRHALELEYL
Target sequence (Q15475 whole entry, looked up): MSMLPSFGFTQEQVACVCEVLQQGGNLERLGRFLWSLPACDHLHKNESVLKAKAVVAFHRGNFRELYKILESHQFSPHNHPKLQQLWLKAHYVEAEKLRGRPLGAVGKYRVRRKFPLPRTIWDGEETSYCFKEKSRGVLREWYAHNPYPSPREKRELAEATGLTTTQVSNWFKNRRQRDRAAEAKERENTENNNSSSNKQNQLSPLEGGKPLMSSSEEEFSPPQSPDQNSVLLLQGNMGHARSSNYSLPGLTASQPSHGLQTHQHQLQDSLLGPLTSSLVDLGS
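Six1/Eya2 binding was read as AlphaScreen signal after compounds were pinned into GST-Six1 plus His-tagged Eya2 (5X stock 250/500 nM) in pH 8.0 Tris/NaCl/TCEP buffer, beads added, then incubated 1 h, 37 C, dark.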
MBNL1-CUG FRET – MBNL1-poly(CUG) RNA binding inhibition confirmed; shares compounds with MBNL1-CUG inh; TR-FRET MBNL1-His / biotin-(CUG)12 binding, 60 min; Potency, µM (highest dose often 57.6 µM), inactives show at the highest dose activity change, negative = inhibition, most hits filed as inhibitors; 140 tested, 50% active
MBNL1-CUG Alpha – blocks MBNL1 binding to (CUG)12 RNA in AlphaScreen. shares compounds with MBNL1-CUG inh. AlphaScreen MBNL1-His / biotin-(CUG)12 binding. Potency, µM (series often up to 57.7 µM), without a hit: at the highest dose activity, negative = inhibition, hits mostly inhibitors. 140 tested, 30% active
* = called active by the depositor; [ ] = another dose, or the depositor's remark. A selection: hits, their analogues and other compounds. The true share with any hit is near 5.5%. Unless noted, calls come from the whole dose curve; as a rule, active = well fitted curve in the direction sought with a large enough effect; inconclusive = small, poorly fitted or top-dose-only effect, or another doubt; inactive = no such curve, though single readings can be large; an effect the other way counts as inactive or inconclusive.

How did CN(C)P(=NC(=S)c1cccn1C)(N(C)C)N(C)C do in these assays?
CtBP-E1A blk: -23; RORgamma inh: 7.9µM*; CBFb-RUNX1 inh: -8%; MBNL1-CUG inh: -8%; VP16 counter: 16µM*; Six1-Eya2 inh: -2

How did COC(=O)[C@]12OC[C@]34C([C@@H](O)[C@@H]1O)[C@]1(C)CC(=O)C(O)=C(C)[C@@H]1C[C@H]3OC(=O)[C@H](O)[C@@H]24 (stereo not given in full) do in these assays?
CtBP-E1A blk: -1; RORgamma inh: 0.56µM*; CBFb-RUNX1 inh: 14%; MBNL1-CUG inh: -9%; VP16 counter: 0.22µM*; Six1-Eya2 inh: 0

Results for C[C@@H]1O[C@H](O[C@@H]2CC[C@@]3(C=O)[C@H]4CC[C@@]5(C)[C@@H](C6=CC(=O)OC6)CC[C@@]5(O)[C@@H]4CC[C@]3(O)C2)C[C@H](O)[C@@H]1O ?
RORgamma inh: -7%[16.9 µM]; CBFb-RUNX1 inh: 6%[21.7 µM]; VP16 counter: -11%[17 µM]

How did C=CC(=C)C do in these assays?
RORgamma inh: 25%; CBFb-RUNX1 inh: -3%[21.7 µM]; VP16 counter: -8%

What do the screens show for `CC(C)n1c(N2CCN(S(=O)(=O)c3cccc([N+](=O)[O-])c3)CC2)nc2ccccc21`?
CtBP-E1A blk: -10; RORgamma inh: inconclusive; MBNL1-CUG inh: inconclusive; VP16 counter: 0%; Six1-Eya2 inh: -14

What do the screens show for `ClP(Cl)(Cl)(Cl)Cl`?
RORgamma inh: -26%; CBFb-RUNX1 inh: 25%[21.7 µM]; VP16 counter: 4%

How did Clc1ccc2ccccc2c1 do in these assays?
RORgamma inh: 0%; CBFb-RUNX1 inh: 12%[21.7 µM]; VP16 counter: 2%

How did O=C(NC(=S)Nc1ccccc1N1CCCC1)c1ccccc1Br do in these assays?
RORgamma inh: 2.8µM*; MBNL1-CUG inh: -9%; VP16 counter: 2.8µM*

How did CCCCC(=O)N/N=C/c1c(O)n(-c2cccc3ccccc23)c(=O)[nH]c1=O do in these assays?
RORgamma inh: -24%; CBFb-RUNX1 inh: inconclusive; VP16 counter: -1%; Six1-Eya2 inh: -71*

Results for COc1cc2c(cc1OC)[C@@H]1C(=O)c3ccc(OC)c(CC=C(C)C)c3OC1CO2 (stereo not given in full) ?
RORgamma inh: 7.9µM*; VP16 counter: 1.4µM*

How did Cc1cccc(CCNCc2cc3cccc(C)c3[nH]c2=O)c1 do in these assays?
CtBP-E1A blk: -4; RORgamma inh: inconclusive; MBNL1-CUG inh: -2%; VP16 counter: 7.9µM*; Six1-Eya2 inh: -3

What do the screens show for `Cn1ncnc2c(=O)n(C)c(=O)nc1-2`?
CtBP-E1A blk: inconclusive; RORgamma inh: 0.04µM*; CBFb-RUNX1 inh: inconclusive; MBNL1-CUG inh: inconclusive; VP16 counter: 0.63µM*; Six1-Eya2 inh: -3

What do the screens show for `CC[C@@H](CO)NC(=O)[C@H]1C=C2c3cccc4c3c(cn4C)C[C@H]2N(C)C1`?
RORgamma inh: -4%; CBFb-RUNX1 inh: -6%; MBNL1-CUG inh: inconclusive; VP16 counter: 4%

How did COc1ccc(-n2nc(C(=O)NCC(=O)N3CCC4(CC3)OCCO4)c3ccccc3c2=O)c(OC)c1 do in these assays?
CtBP-E1A blk: 8; RORgamma inh: 6.3µM*; MBNL1-CUG inh: 15%; VP16 counter: 10µM*; Six1-Eya2 inh: 3

Results for CC1(C)C2C[C@@H](O)[C@]3(C)C(CC[C@@]4(C)[C@H](c5ccoc5)C[C@H]5O[C@]543)[C@@]2(C)[C@@H](O)C[C@H]1O (stereo not given in full) ?
RORgamma inh: -38%; CBFb-RUNX1 inh: 9%; VP16 counter: -2%

Results for COC(=O)C12CC3=C[C@H](CC3=O)Cc3ccccc3[C@@H]1CNC2=O (stereo not given in full) ?
RORgamma inh: -26%; CBFb-RUNX1 inh: -8%; VP16 counter: 4%

Results for CSc1ncc(CN2CCCC(C(=O)c3cccc(Cl)c3)C2)cn1 (stereo not given) ?
CtBP-E1A blk: 1; RORgamma inh: 41%; CBFb-RUNX1 inh: 2%; MBNL1-CUG inh: -12%; VP16 counter: -5%; Six1-Eya2 inh: -7

How did CCOc1cc2[nH]c(=S)n(CCCC(=O)N3CCC4(CC3)OCCO4)c(=O)c2cc1OCC do in these assays?
CtBP-E1A blk: -1; RORgamma inh: inconclusive; CBFb-RUNX1 inh: 15%; MBNL1-CUG inh: -5%; VP16 counter: 20µM*; Six1-Eya2 inh: -1

How did CC(O)C(C)OC(=O)[C@@H]1C[C@@H]2c3cccc4c3c(cn4C(C)C)C[C@H]2N(C)C1 (stereo not given in full) do in these assays?
CBFb-RUNX1 inh: inconclusive; MBNL1-CUG FRET: inconclusive; MBNL1-CUG Alpha: -44%

How did O=S(=O)(c1ccc(Cl)cc1)c1cc(Cl)c(Cl)cc1Cl do in these assays?
RORgamma inh: -1%; CBFb-RUNX1 inh: inconclusive; VP16 counter: -1%

What do the screens show for `N#CC(C#N)=NNc1ccc(OC(F)(F)F)cc1`?
RORgamma inh: 1µM*; CBFb-RUNX1 inh: inconclusive; VP16 counter: 0.35µM*

Results for C=C1C([C@@]2(C)C(OC(C)=O)CC(=O)O[C@@](C)(COC(C)=O)C2CC(=O)OC)C(OC=O)C(OC(=O)C(OC(C)=O)C(C)CC)[C@]2(C)C(c3ccoc3)CC(=O)C12O (stereo not given in full) ?
RORgamma inh: -3%; CBFb-RUNX1 inh: -7%; VP16 counter: -2%

Results for Cc1cccc(C)c1N ?
RORgamma inh: 19%; CBFb-RUNX1 inh: inconclusive; VP16 counter: -2%

How did O=c1ccc2cc(O[C@H]3OC(CO)C(O)C(O)C3O)c(O)cc2o1 (stereo not given in full) do in these assays?
RORgamma inh: 25%; CBFb-RUNX1 inh: 6%; VP16 counter: 6%
